# Many of the other results were omitted from the sample, so the strongest signals are more common in it than they were.
# Key:
# Test in all cases: glycan array binding signal (z-score within array); higher = stronger binding
# Settings in all cases: glycan notation: IUPAC condensed, linker removed
# [1] = biological target: Fuc(a1-2)Gal(b1-3)GlcNAc(b1-2)Man(a1-3)[Fuc(a1-2)Gal(b1-3)GlcNAc(b1-2)Man(a1-6)]Man(b1-4)GlcNAc(b1-4)GlcNAc
# In short: (§1)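 Negative Z-scores can be read as non-binding. The Z-score is calculated within each array and then averaged across arrays of one protein sequence at different concentrations or buffers and across linkers. Arrays, 3228 in all, were curated from the Consortium for Functional Glycomics database and kept only where the protein sequence was available.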
# [2] = biological target: Fuc(a1-2)Gal(b1-3)GlcNAc(b1-3)GalNAc
# In short: as §1
# [3] = biological target: Fuc(a1-2)Gal(b1-3)[Fuc(a1-4)]GlcNAc
# In short: as §1
# [4] = biological target: Fuc(a1-2)Gal(b1-3)[Fuc(a1-4)]GlcNAc(b1-3)[Gal(b1-4)GlcNAc(b1-6)]Gal(b1-4)Glc
# In short: as §1
# [5] = biological target: Fuc(a1-2)Gal(b1-4)GlcNAc(b1-2)[Fuc(a1-2)Gal(b1-4)GlcNAc(b1-4)]Man(a1-3)[Fuc(a1-2)Gal(b1-4)GlcNAc(b1-2)Man(a1-6)]Man(b1-4)GlcNAc(b1-4)GlcNAc
# In short: as §1
# [6] = biological target: Fuc(a1-2)Gal(b1-4)GlcNAc(b1-3)Gal(b1-4)GlcNAc
# In short: as §1
# [7] = biological target: Fuc(a1-2)Gal6S(b1-4)Glc6S
# In short: as §1
# [8] = biological target: Fuc(a1-2)[Gal(a1-3)]Gal(b1-3)GlcNAc
# In short: as §1
# [9] = biological target: Fuc(a1-2)[Gal(a1-3)]Gal(b1-4)GlcNAc
# In short: as §1
# [10] = biological target: Fuc(a1-2)[Gal(a1-3)]Gal(b1-4)GlcNAc(b1-2)Man(a1-3)[Fuc(a1-2)[Gal(a1-3)]Gal(b1-4)GlcNAc(b1-2)Man(a1-6)]Man(b1-4)GlcNAc(b1-4)GlcNAc
# In short: as §1
# [11] = biological target: Fuc(a1-2)[GalNAc(a1-4)]Gal(b1-4)GlcNAc
# In short: as §1
# [12] = biological target: Fuc(a1-3)[Gal(b1-4)]GlcNAc(b1-2)Man(a1-3)[Fuc(a1-3)[Gal(b1-4)]GlcNAc(b1-2)Man(a1-6)]Man(b1-4)GlcNAc(b1-4)[Fuc(a1-6)]GlcNAc
# In short: as §1
# [13] = biological target: Fuc(a1-3)[Gal3S(b1-4)]GlcNAc6S
# In short: as §1
# [14] = biological target: Gal(a1-3)[Gal(a1-4)]Gal(b1-4)GlcNAc
# In short: as §1
# [15] = biological target: Gal(a1-4)Gal(b1-3)GlcNAc(b1-2)Man(a1-3)[Gal(a1-4)Gal(b1-3)GlcNAc(b1-2)Man(a1-6)]Man(b1-4)GlcNAc(b1-4)GlcNAc
# In short: as §1
# [16] = biological target: Gal(b1-3)GlcNAc(b1-2)Man(a1-3)[GlcNAc(b1-4)][Gal(b1-3)GlcNAc(b1-2)Man(a1-6)]Man(b1-4)GlcNAc(b1-4)GlcNAc
# In short: as §1
# [17] = biological target: Gal(b1-4)GalNAc(b1-3)[Fuc(a1-2)]Gal(b1-4)GlcNAc
# In short: as §1
# [18] = biological target: Gal(b1-4)GlcNAc(a1-6)Gal(b1-4)GlcNAc
# In short: as §1
# [19] = biological target: Gal(b1-4)GlcNAc(b1-2)Man(a1-3)Man(b1-4)GlcNAc(b1-4)GlcNAc
# In short: as §1
# [20] = biological target: Gal(b1-4)GlcNAc(b1-2)Man(a1-3)[Gal(b1-4)GlcNAc(b1-2)Man(a1-6)][GlcNAc(b1-4)]Man(b1-4)GlcNAc(b1-4)[Fuc(a1-6)]GlcNAc
# In short: as §1
# [21] = biological target: Gal(b1-4)GlcNAc(b1-2)[Gal(b1-4)GlcNAc(b1-6)]Man(a1-6)[GlcNAc(b1-4)][Gal(b1-4)GlcNAc(b1-2)Man(a1-3)]Man(b1-4)GlcNAc(b1-4)GlcNAc
# In short: as §1
# [22] = biological target: Gal(b1-4)GlcNAc(b1-2)[Gal(b1-4)GlcNAc(b1-6)]Man(a1-6)[GlcNAc(b1-4)][Gal(b1-4)GlcNAc(b1-2)[Gal(b1-4)GlcNAc(b1-4)]Man(a1-3)]Man(b1-4)GlcNAc(b1-4)[Fuc(a1-6)]GlcNAc
# In short: as §1
# [23] = biological target: Gal(b1-4)GlcNAc(b1-3)Gal(b1-3)GalNAc
# In short: as §1
# [24] = biological target: Gal(b1-4)GlcNAc(b1-3)Gal(b1-4)GlcNAc(b1-3)Gal(b1-4)GlcNAc
# In short: as §1
# [25] = biological target: Gal(b1-4)GlcNAc(b1-3)Gal(b1-4)GlcNAc(b1-3)Gal(b1-4)GlcNAc(b1-2)Man(a1-3)[Gal(b1-4)GlcNAc(b1-3)Gal(b1-4)GlcNAc(b1-3)Gal(b1-4)GlcNAc(b1-2)Man(a1-6)]Man(b1-4)GlcNAc(b1-4)GlcNAc
# In short: as §1
# [26] = biological target: Gal(b1-4)GlcNAc(b1-3)Gal(b1-4)GlcNAc(b1-3)Gal(b1-4)GlcNAc(b1-3)Gal(b1-4)GlcNAc(b1-2)Man(a1-3)[Gal(b1-4)GlcNAc(b1-3)Gal(b1-4)GlcNAc(b1-3)Gal(b1-4)GlcNAc(b1-3)Gal(b1-4)GlcNAc(b1-2)Man(a1-6)]Man(b1-4)GlcNAc(b1-4)[Fuc(a1-6)]GlcNAc
# In short: as §1
# [27] = biological target: Gal(b1-4)GlcNAc(b1-3)Gal(b1-4)[Fuc(a1-3)]GlcNAc(b1-3)Gal(b1-4)[Fuc(a1-3)]GlcNAc
# In short: as §1
binder,measurement,setting,value
PX9961M-bvu-482-23-482 (Bacteroides vulgatus) (protein) WLDLAPSTQVDTETSINVLSDIEFTLNGIYSTMQSSDAYSGRLVYYGDVTGDDMQAVSSTKRTGNYYRFNFTKDNGPSSHWSYLYSIIQNCNLILMNVDKLSIDEDETEYKNDLKGQALAIRGMALFDLTRIFGYPYLKDNGASLGVPIVKELSTIDSKPARNTVAECYTEIISDLKNSTELLSGDFNKGKVNRWAAMTLLSRVYLYKGEYNEALTMAENAIKGAEKEGYALWTNEEYPTAWGNDASASNPGEILFEIVNLTTDSPGKESMGYLNSYNGYDDMCITCSFYQLLKKDPKDVRLKILSFDKKYYAYVNKYQPQQGENITDANIPLIRLSEAYLNAAEAAVQTGDNAKAVKYLNSIVQRANPENSVEGKTLTLENVLDERRKELVAEGHRMYDVIRNGMTVKRIDVKDSDINKTKHNTAYMEYDWNFHKILLPIPKKEMDANPNMKQNPGYVD,glycan array binding signal (z-score),[1],0.321
same,glycan array binding signal (z-score),[2],-1.09
same,glycan array binding signal (z-score),[3],-0.893
same,glycan array binding signal (z-score),[4],0.057
same,glycan array binding signal (z-score),[5],1.74
same,glycan array binding signal (z-score),[6],-1.33
same,glycan array binding signal (z-score),[7],0.138
same,glycan array binding signal (z-score),[8],-0.45
same,glycan array binding signal (z-score),[9],-0.597
same,glycan array binding signal (z-score),[10],1.68
same,glycan array binding signal (z-score),[11],-0.779
same,glycan array binding signal (z-score),[12],1.97
same,glycan array binding signal (z-score),[13],-0.788
same,glycan array binding signal (z-score),[14],4.04
same,glycan array binding signal (z-score),[15],1.92
same,glycan array binding signal (z-score),[16],-0.064
same,glycan array binding signal (z-score),[17],-0.62
same,glycan array binding signal (z-score),[18],1.66
same,glycan array binding signal (z-score),[19],0.327
same,glycan array binding signal (z-score),[20],0.416
same,glycan array binding signal (z-score),[21],-0.402
same,glycan array binding signal (z-score),[22],-0.596
same,glycan array binding signal (z-score),[23],-1.18
same,glycan array binding signal (z-score),[24],-0.219
same,glycan array binding signal (z-score),[25],1.88
same,glycan array binding signal (z-score),[26],0.966
same,glycan array binding signal (z-score),[27],-0.719
